These results are taken from PubChem BioAssay (NCI).

Compounds without any hit were thinned out: in the full panel of roughly 83,000, 20% have a hit.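 Negative percent growth values reflect cell death: -40 means 40% of the cells present at the start died, and -100 means all died.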 Values without a mark were called inactive. The source made the active and inactive calls. The calls were made as follows: active = growth percent below 10; inactive = the rest.

The first assay concerns NCI-H460 lung. Description: NCI-60 one-dose screen, 48 h (100 = growth as untreated, 0 = no growth, -100 = all killed). To be noted: 10 µM unless noted.
As to `NCCNc1nc2ccccc2c2c(=O)c3cc(F)cc(Cl)c3sc12`, the growth is -90% (active).

On to `C=C1C(=O)O[C@H]2[C@H]1CC/C(COC(=O)/C=C\C(=O)O)=C\CC[C@@]1(C)O[C@@H]21`, for which the growth is 107%.

As to `COc1ccccc1C(=O)/C=C/c1ccccc1`, the growth was 66.4%.

For the molecule `Cn1cc([C@@H]2Nc3ccc4[nH]ncc4c3[C@H]3[C@H]4CCC(C4)[C@H]32)c(C(F)(F)F)n1`, the growth is 27.9%.

Regarding `N#Cc1c(N)nc2c(c1N)C(c1ccc(F)cc1)c1ccc(N)cc1O2` (stereo not drawn), the growth was 110%.

As to `O=C(CN1C=NC2C(N3CCOCC3)=NC=NC21)c1ccc(Br)cc1` (stereo not drawn), the growth is 99.9%.

In the case of `CCCCN1CCN(c2ccc3nc(-c4ccc5nc(-c6ccc(OCC)cc6)[nH]c5c4)[nH]c3c2)CC1`, the growth was 75.9%.

Turning to `CCN(CCO)CCNc1ccc(C)c2sc3cc(Cl)ccc3c(=O)c12`, the growth is -75.9% (active).

With `Cc1nn(-c2nc3ccccc3[nH]2)c2c1C(c1ccc(OCC(N)=O)cc1)CC(=O)N2` (stereo not drawn), the growth was 103%.

In the case of `COC(=O)/C(CCC=C(C)C)=C1\[C@@H](OC(C)=O)C[C@@]2(C)[C@H]1C[C@@H](O)[C@H]1[C@@]3(C)CC[C@H](NCCO)[C@@H](C)[C@@H]3CC[C@@]12C`, the growth was 105%.

As to `CCCc1c(C)c2sc(=O)[nH]c2[nH]c1=O`, the growth was 107%.

For the molecule `O=C(/C=C/c1ccc(Cl)cc1)c1ccc(Nc2nc(NCCO)nc(Nc3ccc(Cl)cc3)n2)cc1`, the growth is 54.3%.

For the molecule `COc1cccc2c(=O)c3c(sc12)c(NCCCNCCO)nc1ccccc13`, the growth was -75.1% (active).

`CCCCc1ccc(NS(=O)(=O)c2cc3c4c(c2)CCN4C(=O)CC3)cc1`: the growth was 4.33% (active).

Turning to `O=C1/C(=C/c2ccc(O)cc2)COc2ccc(O)cc21`, the growth is 105%.

`Cc1cc(Nc2ccc(OCc3ccccc3)cc2)nc2cc(O)ccc12`: the growth was 47.2%.

`O=C(c1nc2ccccc2[nH]1)C1[C@@H](c2cccc(O)c2)C2CC3CCCCC3N2[C@@]12C(=O)Nc1cc(Cl)ccc12` (stereo partly drawn): the growth was 13.1%.

As to `O=c1oc2ccc(Br)cc2c(=O)n1-c1ccc(Br)cc1F`, the growth was 1.55% (active).

Turning to `O=C(/C=C/c1ccc(C(F)(F)F)cc1)c1ccc(Nc2nc(NCCO)nc(N3CCOCC3)n2)cc1`, the growth was 11.7%.

For the molecule `C#CCn1cc(C=C2C(=O)N(C)C(=O)N(C)C2=O)c2cc(Cl)ccc21`, the growth was 106%.

As to `COc1ccc(/C=C2/SC(=O)N(CC(=O)N3CCN(c4cc5c(cc4F)c(=O)c(C(=O)O)cn5C4CC4)CC3)C2=O)cc1`, the growth was 103%.

Consider `CCOC(=O)C1=C(C)N=c2s/c(=C\c3ccccc3O)c(=O)n2C1c1ccc(OC)c2ccccc12` (stereo not drawn), for which the growth is -41.8% (active).

On to `Nc1ccc(-c2ccc(-c3ccccc3N)c3[nH]c4ccccc4c23)cc1`, for which the growth is 16.1%.

Regarding `CCOC(=O)c1c2c(n3cccc(Cl)c13)C(=O)c1ncccc1C2=O`, the growth is 10%.

As to `O=C(Nc1ccc(C23CC4CC(CC(c5ccccc5)(C4)C2)C3)cc1)c1cccs1`, the growth was 69.9%.

Consider `Cc1ccc2sc3c(NCCCNCCO)nc4ccccc4c3c(=O)c2c1`, for which the growth was -81.6% (active).

For the molecule `COc1ccccc1N1CCN(C(CNS(=O)(=O)c2ccc(Cl)cc2)c2cccnc2)CC1` (stereo not drawn), the growth is 77.1%.

As to `CCn1c(-c2nonc2Nc2ccc(OC)cc2)nc2ccccc21`, the growth is 109%.

As for `O=C(Nc1ccc(N2CCNCC2)cn1)c1[nH]ncc1Nc1ncnc2sc3c(c12)CCC3`, the growth was -59.2% (active).

On to `O=C(/C=C/c1cccc(Cl)c1)OCc1ccc2cc1OCC#C/C=C\C#CCO2`, for which the growth was 104%.

Turning to `C[n+]1c2ccccc2nc2ccc(NCCO)cc21`, the growth is 86.8%.

With `Nc1nc2c(ncn2[C@@H]2O[C@H](CS)[C@@H](O)[C@H]2O)c(=O)[nH]1`, the growth was 102%.

On to `Cn1c(C(=O)c2cccc3ccccc23)nc2ccccc21`, for which the growth was 3.61% (active).

Turning to `CC/C(=C(\CC)c1ccc(OCC[N+](C)(C)C)cc1)c1ccc(OC)cc1`, the growth was 40.1%.

For `O=C(Nc1ccc(F)cc1F)c1cc(I)ccc1O`, the growth is 6.03% (active).

Turning to `CC(C)Cn1c2c(c(=S)[nH]c1=O)CCC2`, the growth was 105%.

With `CNCCNc1nc2ccccc2c2c(=O)c3cccc(C)c3sc12`, the growth was 9.45% (active).

For the molecule `COC(=O)c1c2c(c(C)[n+]([O-])c1C)C(=O)C(NCc1ccc(F)c(F)c1)=CC2=O`, the growth was 4.7% (active).

In the case of `O=C(Cn1cc(COc2ncnc3c2cnn3-c2ccccc2)nn1)Nc1ccccn1`, the growth was 101%.

A further assay deals with HOP-92 NSCLC. Described as above. To be noted: 10 µM unless noted.
Take `NCCNc1nc2ccccc2c2c(=O)c3cc(F)cc(Cl)c3sc12`: the growth was 40.8%.

For `C=C1C(=O)O[C@H]2[C@H]1CC/C(COC(=O)/C=C\C(=O)O)=C\CC[C@@]1(C)O[C@@H]21`, the growth was 108%.

With `COc1ccccc1C(=O)/C=C/c1ccccc1`, the growth was 80.6%.

As for `Cn1cc([C@@H]2Nc3ccc4[nH]ncc4c3[C@H]3[C@H]4CCC(C4)[C@H]32)c(C(F)(F)F)n1`, the growth was 64.1%.

Take `N#Cc1c(N)nc2c(c1N)C(c1ccc(F)cc1)c1ccc(N)cc1O2` (stereo not drawn): the growth was 97.2%.

As for `O=C(CN1C=NC2C(N3CCOCC3)=NC=NC21)c1ccc(Br)cc1` (stereo not drawn), the growth is 106%.

Regarding `CCCCN1CCN(c2ccc3nc(-c4ccc5nc(-c6ccc(OCC)cc6)[nH]c5c4)[nH]c3c2)CC1`, the growth is 95.9%.

As to `CCN(CCO)CCNc1ccc(C)c2sc3cc(Cl)ccc3c(=O)c12`, the growth is 4.54% (active).

For `Cc1nn(-c2nc3ccccc3[nH]2)c2c1C(c1ccc(OCC(N)=O)cc1)CC(=O)N2` (stereo not drawn), the growth was 105%.

On to `COC(=O)/C(CCC=C(C)C)=C1\[C@@H](OC(C)=O)C[C@@]2(C)[C@H]1C[C@@H](O)[C@H]1[C@@]3(C)CC[C@H](NCCO)[C@@H](C)[C@@H]3CC[C@@]12C`, for which the growth is 93.6%.

On to `CCCc1c(C)c2sc(=O)[nH]c2[nH]c1=O`, for which the growth is 104%.

As for `O=C(/C=C/c1ccc(Cl)cc1)c1ccc(Nc2nc(NCCO)nc(Nc3ccc(Cl)cc3)n2)cc1`, the growth is 63.1%.

Consider `COc1cccc2c(=O)c3c(sc12)c(NCCCNCCO)nc1ccccc13`, for which the growth was 10.2%.

Turning to `CCCCc1ccc(NS(=O)(=O)c2cc3c4c(c2)CCN4C(=O)CC3)cc1`, the growth is 3.41% (active).

Consider `O=C1/C(=C/c2ccc(O)cc2)COc2ccc(O)cc21`, for which the growth is 124%.

Turning to `Cc1cc(Nc2ccc(OCc3ccccc3)cc2)nc2cc(O)ccc12`, the growth is 15.8%.

For the molecule `O=C(c1nc2ccccc2[nH]1)C1[C@@H](c2cccc(O)c2)C2CC3CCCCC3N2[C@@]12C(=O)Nc1cc(Cl)ccc12` (stereo partly drawn), the growth was 55%.

In the case of `O=c1oc2ccc(Br)cc2c(=O)n1-c1ccc(Br)cc1F`, the growth was -13.7% (active).

For `O=C(/C=C/c1ccc(C(F)(F)F)cc1)c1ccc(Nc2nc(NCCO)nc(N3CCOCC3)n2)cc1`, the growth is 64%.

As for `C#CCn1cc(C=C2C(=O)N(C)C(=O)N(C)C2=O)c2cc(Cl)ccc21`, the growth was 107%.

On to `COc1ccc(/C=C2/SC(=O)N(CC(=O)N3CCN(c4cc5c(cc4F)c(=O)c(C(=O)O)cn5C4CC4)CC3)C2=O)cc1`, for which the growth is 113%.

On to `CCOC(=O)C1=C(C)N=c2s/c(=C\c3ccccc3O)c(=O)n2C1c1ccc(OC)c2ccccc12` (stereo not drawn), for which the growth was 4.78% (active).

For the molecule `Nc1ccc(-c2ccc(-c3ccccc3N)c3[nH]c4ccccc4c23)cc1`, the growth was 36.9%.

Take `CCOC(=O)c1c2c(n3cccc(Cl)c13)C(=O)c1ncccc1C2=O`: the growth was 87.6%.

Take `O=C(Nc1ccc(C23CC4CC(CC(c5ccccc5)(C4)C2)C3)cc1)c1cccs1`: the growth is 86.5%.

As to `Cc1ccc2sc3c(NCCCNCCO)nc4ccccc4c3c(=O)c2c1`, the growth was 35.3%.

Take `COc1ccccc1N1CCN(C(CNS(=O)(=O)c2ccc(Cl)cc2)c2cccnc2)CC1` (stereo not drawn): the growth was 79.5%.

Take `CCn1c(-c2nonc2Nc2ccc(OC)cc2)nc2ccccc21`: the growth was 134%.

In the case of `O=C(Nc1ccc(N2CCNCC2)cn1)c1[nH]ncc1Nc1ncnc2sc3c(c12)CCC3`, the growth was 37.9%.

`O=C(/C=C/c1cccc(Cl)c1)OCc1ccc2cc1OCC#C/C=C\C#CCO2`: the growth was 150%.

Turning to `C[n+]1c2ccccc2nc2ccc(NCCO)cc21`, the growth was 30.9%.

For the molecule `Nc1nc2c(ncn2[C@@H]2O[C@H](CS)[C@@H](O)[C@H]2O)c(=O)[nH]1`, the growth is 103%.

As for `Cn1c(C(=O)c2cccc3ccccc23)nc2ccccc21`, the growth was 34%.

Take `CC/C(=C(\CC)c1ccc(OCC[N+](C)(C)C)cc1)c1ccc(OC)cc1`: the growth was 45.3%.

`O=C(Nc1ccc(F)cc1F)c1cc(I)ccc1O`: the growth is -20% (active).

As to `CC(C)Cn1c2c(c(=S)[nH]c1=O)CCC2`, the growth is 113%.

As for `CNCCNc1nc2ccccc2c2c(=O)c3cccc(C)c3sc12`, the growth was 44%.

On to `COC(=O)c1c2c(c(C)[n+]([O-])c1C)C(=O)C(NCc1ccc(F)c(F)c1)=CC2=O`, for which the growth was 51.1%.

In the case of `O=C(Cn1cc(COc2ncnc3c2cnn3-c2ccccc2)nn1)Nc1ccccn1`, the growth was 75.2%.
